Experimental data: PubChem BioAssay (NCI)
About 83,000 compounds went through this panel and 20% of them were active in at least one assay; those are over-represented in the sample as a whole.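 The endpoint reported here, percent growth, reads 100 for growth as untreated, 0 for no net growth and -100 for all cells dead.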 A number with no mark means an inactive call. Activity calls are given as the source filed them. How the source made its calls: active means growth percent below 10; inactive means the rest.

Experiments:
Test in all cases: NCI-60 one-dose screen, 48 h (100 = growth as untreated, 0 = no growth, -100 = all killed)
Details in all cases: 10 µM
SR leukemia = tested on: SR leukemia
OVCAR-8 ovarian = tested on: OVCAR-8 ovarian
OVCAR-5 ovarian = tested on: OVCAR-5 ovarian
OVCAR-4 ovarian = tested on: OVCAR-4 ovarian
SK-OV-3 ovarian = tested on: SK-OV-3 ovarian
IGROV1 ovarian = tested on: IGROV1 ovarian
OVCAR-3 ovarian = tested on: OVCAR-3 ovarian
HS 578T breast = tested on: HS 578T breast
NCI/ADR-RES ovarian = tested on: NCI/ADR-RES ovarian
T-47D breast = tested on: T-47D breast
BT-549 breast = tested on: BT-549 breast
MDA-MB-435 melanoma = tested on: MDA-MB-435 melanoma
SW-620 colon = tested on: SW-620 colon
MCF7 breast = tested on: MCF7 breast
HCT-116 colon = tested on: HCT-116 colon
HCC-2998 colon = tested on: HCC-2998 colon
KM12 colon = tested on: KM12 colon

SMILES	growth (SR leukemia)	growth (OVCAR-8 ovarian)	growth (OVCAR-5 ovarian)	growth (OVCAR-4 ovarian)	growth (SK-OV-3 ovarian)	growth (IGROV1 ovarian)	growth (OVCAR-3 ovarian)	growth (HS 578T breast)	growth (NCI/ADR-RES ovarian)	growth (T-47D breast)	growth (BT-549 breast)	growth (MDA-MB-435 melanoma)	growth (SW-620 colon)	growth (MCF7 breast)	growth (HCT-116 colon)	growth (HCC-2998 colon)	growth (KM12 colon)
N=C1S/C(=C/c2ccc(-c3ccc4c(c3)C(=O)NC4=O)o2)C(=O)N1c1ccc(Br)cc1	25%	37.8%	86.3%	1.3% (active)	62.3%	21.9%	51.4%	61.6%	50.5%	19.9%	60.3%	39.1%	48.5%	3.39% (active)	31.8%	89%	46.4%
COc1ccccc1-n1c(-c2sc(NC(C)=O)nc2C)n[nH]c1=S	79.5%	108%	109%	106%	109%	106%	135%	121%	106%	106%	93.8%	105%	108%	97.5%	98.3%	108%	108%
CCCCCCCCCCCCCCCCCC[n+]1ccc2c(C)c3c(c(C)c2c1)c1cc(O)ccc1n3CC	12.2%	7.3% (active)	42.5%	18.2%	22.2%	6.43% (active)	4.31% (active)	9.04% (active)	72.3%	23.5%	-11% (active)	-53.4% (active)	13.3%	28.3%	7.88% (active)	31.5%	10.8%
COc1cccc(N=Nc2cccc(OC)c2)c1	92.8%	96.2%	90.6%	104%	84.6%	89.6%	102%	79.8%	105%	70.2%	85%	98.6%	94.2%	78.8%	84.8%	88.6%	95.8%
Cc1c2cnccc2c(C)c2c1oc1ccccc12	21.2%	71.1%	82.4%	98.9%	71.2%	78.8%	98.1%	53.7%	73.7%	77.5%	80.9%	91.6%	64.1%	43.7%	45%	84.9%	81.7%
COc1ccc(/C=C2\CCCC3=C2NC(N)=NC3c2ccc(OC)cc2)cc1 (stereo not given)	81.9%	95.8%	103%	72.8%	78.3%	99.7%	102%	112%	90.8%	104%	112%	90.2%	95.8%	72.3%	78.6%	116%	87.2%
c1cnc2[nH]cc(-c3nc(-c4ccsc4)cs3)c2c1	87.7%	96.9%	111%	93%	92.8%	70.8%	84.2%	87.5%	101%	66.1%	96.1%	98.3%	111%	57.7%	89.9%	115%	88.9%
CCOC(=O)c1sc2ncnc(Nc3ccc4c(cnn4C(=O)Nc4ccccc4)c3)c2c1C	27.9%	51.7%	98.9%	-1.84% (active)	73.2%	87.1%	67.8%	41.6%	49.2%	51.5%	48.9%	54.2%	50%	55.8%	34.4%	98.4%	65.5%
CC(C)(C)OC(=O)CN1CCc2c(sc3ncnc(N/N=C/c4cccc5ccccc45)c23)C1	18.2%	35.6%	31.1%	54.5%	67.4%	30.1%	39.9%	21.5%	7.91% (active)	26.4%	64.3%	27.6%	33.9%	-24.5% (active)	26%	44.1%	53.1%
CC(C)CCN(CCC(C)C)CC(=O)Nc1ccc(S(=O)(=O)c2ccc(NC(=O)CN(CCC(C)C)CCC(C)C)cc2)cc1	3.98% (active)	21.8%	54.3%	73.7%	84.3%	12.1%	22.7%	65.3%	59.3%	52.7%	42.2%	65.7%	-1.98% (active)	15.3%	-54.2% (active)	95.8%	54.5%
COc1ccc(-c2cc(-c3ccc(OC)c(OC)c3)nc(SCCCC(=O)NO)n2)cc1	15.1%	10.4%	15.9%	13.1%	-21.3% (active)	-25.1% (active)	-24% (active)	4.08% (active)	-34.7% (active)	4.26% (active)	8.08% (active)	1.23% (active)	2.56% (active)	-22% (active)	0.272% (active)	-15.7% (active)	15.7%
CC(C)(C)OC(=O)N1CCc2c(sc3ncnc(N/N=C/c4cccc(Br)c4)c23)C1	29.4%	46.6%	70.5%	54.9%	62.2%	43.9%	61.5%	71.2%	42.1%	20.2%	79.4%	34.3%	41.1%	5.3% (active)	29.6%	42.6%	62.3%
CN1CCc2c(sc3nc4n(-c5ccc(Cl)cc5)cnn4c(=O)c23)C1	120%	100%	105%	111%	91.4%	95.3%	101%	115%	104%	91.8%	93.4%	102%	110%	70.6%	98%	104%	103%
CC1/C=C/C=C/C=C/C=C/C=C/C=C/C=C/C(O[C@@H]2O[C@H](C)[C@H](O)[C@@H](O)[C@@H]2N)CC(O)C(C(=O)O)C(O)CC(=O)CC(O)CC(O)CC(O)CC(=O)CCCC(=O)CC(=O)OC1C(C)CC(C)C(O)CC(=O)c1ccc(N)cc1 (stereo not given in full)	-63.1% (active)	-97.5% (active)	-98.9% (active)	-96.1% (active)	-100% (active)	-83.7% (active)	-99.7% (active)	-52.8% (active)	-99.6% (active)	-87.1% (active)	-93% (active)	-93% (active)	-95.3% (active)	-87% (active)	-90.7% (active)	-98.1% (active)	-96% (active)
Cc1ccc(C(=O)/C=C/c2ccccc2)s1	88.3%	111%	110%	133%	130%	79.4%	89.6%	106%	113%	141%	99%	98.5%	100%	40%	60.4%	101%	92.8%
